Inconclusive results are not listed. A call without a number means that no potency is given here. Activity calls are given as the source filed them. Calls come from the whole dose curve; as a rule, active = well fitted inhibition curve with a large enough effect; inconclusive = small, poorly fitted or top-dose-only effect; inactive = flat fitted curve, though single readings scatter.
Potency is the fitted concentration of half-maximal effect.

The first test can be described thus: BET inhibitor-based combinations targeting novel dependencies in MECOM-rearranged (r) AML: AML-191 cell line (AID 2202236; note: nearly all actives have a fitted effect of over 35% in size). The conditions noted are these: AML-191 viability, CellTiter-Glo luminescence, 48 h; series mostly up to 46 µM. Summed up:
(§1)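 A 48 hr incubation preceded viability reading by CellTiter-Glo, with 15 min room-temperature development. Dose series had 11 points; normalization used DMSO and empty wells; AUC was computed and mean-centered per line as Z-AUC.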
On to `CC(=O)SC[C@@H](C)C(=O)N1CCC[C@H]1C(=O)N[C@@H](Cc1ccccc1)C(=O)O`, for which the Potency result was “inactive”.

On to `CN(C)CC/C=C1/c2ccccc2COc2ccc(CC(=O)O)cc21`, for which the Potency entry is “inactive”.

For `CC1CNc2c(cccc2S(=O)(=O)N[C@@H](CCCN=C(N)N)C(=O)N2CC[C@@H](C)C[C@@H]2C(=O)O)C1` (stereo not given in full), the Potency result is “inactive”.

In the case of `COc1cccc2c1CCCC2CCCN1CCN(C2CCCCC2)CC1` (stereo not given), the Potency was 5900 nM (active).

As for `O=C(/C=C\n1cnc(-c2cc(C(F)(F)F)cc(C(F)(F)F)c2)n1)NNc1cnccn1`, the Potency is 468 nM (active).

For `Nc1nc(-c2nn(Cc3ccccc3F)c3ncccc23)nc(N)c1N1CCOCC1`, the Potency entry was “inactive”.

On to `COc1ccc(-n2c(C)c([N+](=O)[O-])c3ccc(O)cc32)cc1`, for which the Potency is 6610 nM (active).

`Cc1ccc(S(=O)(=O)Nc2nc3ccccc3nc2Nc2ccc3nsnc3c2)cc1`: the Potency result is “inactive”.

In the case of `CC(C)C[C@H](NC(=O)[C@H](CCc1ccccc1)NC(=O)CN1CCOCC1)C(=O)N[C@@H](Cc1ccccc1)C(=O)N[C@@H](CC(C)C)C(=O)[C@@]1(C)CO1`, the Potency is 52.5 nM (active).

As for `CC(=O)[C@H]1CC[C@H]2[C@@H]3CC=C4C[C@@H](O)CC[C@]4(C)[C@H]3CC[C@]12C`, the Potency result is “inactive”.

For `Cc1ccsc1C(=CCCN1CCC[C@@H](C(=O)O)C1)c1sccc1C`, the Potency entry is “inactive”.

Take `CN(CC(=O)N(Cc1ccc(C2CCCCC2)cc1)c1ccc(C(=O)O)c(O)c1)S(=O)(=O)c1c(F)c(F)c(F)c(F)c1F`: the Potency is 26300 nM (active).

`Cc1nc2cnc3ccc(C#Cc4cccnc4)cc3c2n1-c1ccc(C(C)(C)C#N)cc1`: the Potency is 590 nM (active).

As to `CCOC(=O)[C@@H](N)CCC(=O)N[C@@H](CSCc1ccccc1)C(=O)N[C@@H](C(=O)OCC)c1ccccc1`, the Potency was 16600 nM (active).

In the case of `O=c1ccn([C@@H]2O[C@H](CO)[C@H](O)[C@@H]2F)c(=O)[nH]1`, the Potency result is “inactive”.

As for `N#Cc1cc(NC(=O)Nc2nnc(-c3ccncc3)s2)ccc1-c1cn[nH]c1`, the Potency entry was “inactive”.

`NS(=O)(=O)c1ccc(NC2=CC(=O)c3ccccc3C2=O)cc1`: the Potency was 4680 nM (active).

For the molecule `CC(C)C[C@H](NC(=O)CNC(=O)c1cc(Cl)ccc1Cl)B1OC(=O)CC(CC(=O)O)(C(=O)O)O1` (stereo not given in full), the Potency is 166 nM (active).

Take `CC(C)C(C)C=CC(C)C1CCC2C3=CC=C4CC(O)CCC4(C)C3CCC21C` (stereo not given): the Potency entry was “inactive”.

On to `O=C(O)c1cn(-c2ccc(F)cc2)c2cc(N3CCNCC3)c(F)cc2c1=O`, for which the Potency entry is “inactive”.

For the molecule `CC[C@@H]1C(=O)N(C)c2cnc(Nc3ccc(C(=O)NC4CCN(C)CC4)cc3OC)nc2N1C1CCCC1`, the Potency was 166 nM (active).

For `Nc1nc2[nH]cc(CCc3ccc(C(=O)N[C@@H](CCC(=O)O)C(=O)O)cc3)c2c(=O)[nH]1`, the Potency was 525 nM (active).

As to `Cc1cccc(-c2nn(C(=S)Nc3ccccc3)cc2-c2ccnc3ccccc23)n1`, the Potency entry is “inactive”.

For `Nc1nc(=O)n([C@H]2C[C@H](O)[C@@H](CO)O2)cc1F`, the Potency is 186 nM (active).

Regarding `O=C1CN2Cc3c(ccc(Cl)c3Cl)N=C2N1`, the Potency entry was “inactive”.

Take `C=C(C)[C@@H]1CC[C@]2(C)CC[C@]3(C)[C@H](CC[C@@H]4[C@@]5(C)CC[C@H](O)C(C)(C)[C@H]5CC[C@]43C)[C@@H]12`: the Potency result was “inactive”.

With `COc1c(C)cnc(Cn2cnc3c(Cl)nc(N)nc32)c1C`, the Potency was 525 nM (active).

A short description of another test: BET inhibitor-based combinations targeting novel dependencies in MECOM-rearranged (r) AML: AML-194 cell line (AID 2202237; note: nearly all actives have a fitted effect of over 40% in size). Particulars: AML-194 (MECOM-r AML) viability, CellTiter-Glo, 48 h; series mostly up to 46 µM. An outline of the steps:
as §1
Consider `O=C(O)[C@H](O)[C@@H](O)[C@H](O[C@@H]1O[C@H](CO)[C@H](O)[C@H](O)[C@H]1O)[C@H](O)CO`, for which the Potency result is “inactive”.

Consider `CC(=O)SC[C@@H](C)C(=O)N1CCC[C@H]1C(=O)N[C@@H](Cc1ccccc1)C(=O)O`, for which the Potency entry was “inactive”.

In the case of `CN(C)CC/C=C1/c2ccccc2COc2ccc(CC(=O)O)cc21`, the Potency result was “inactive”.

For `CC1CNc2c(cccc2S(=O)(=O)N[C@@H](CCCN=C(N)N)C(=O)N2CC[C@@H](C)C[C@@H]2C(=O)O)C1` (stereo not given in full), the Potency result was “inactive”.

As to `COc1cccc2c1CCCC2CCCN1CCN(C2CCCCC2)CC1` (stereo not given), the Potency result is “inactive”.

`Cc1ccc(C(=O)Nc2ccc(CN3CCN(C)CC3)c(C(F)(F)F)c2)cc1C#Cc1cnc2cccnn12`: the Potency is 1480 nM (active).

As to `O=C(O)[C@H](Cc1c[nH]c2ccccc12)N1C(=O)c2ccccc2C1=O`, the Potency result was “inactive”.

Regarding `O=C(/C=C\n1cnc(-c2cc(C(F)(F)F)cc(C(F)(F)F)c2)n1)NNc1cnccn1`, the Potency is 372 nM (active).

In the case of `Nc1nc(-c2nn(Cc3ccccc3F)c3ncccc23)nc(N)c1N1CCOCC1`, the Potency entry is “inactive”.

As to `COc1ccc(-n2c(C)c([N+](=O)[O-])c3ccc(O)cc32)cc1`, the Potency result was “inactive”.

With `Cc1ccc(S(=O)(=O)Nc2nc3ccccc3nc2Nc2ccc3nsnc3c2)cc1`, the Potency result is “inactive”.

Turning to `CC(C)C[C@H](NC(=O)[C@H](CCc1ccccc1)NC(=O)CN1CCOCC1)C(=O)N[C@@H](Cc1ccccc1)C(=O)N[C@@H](CC(C)C)C(=O)[C@@]1(C)CO1`, the Potency was 52.5 nM (active).

Regarding `CC(=O)[C@H]1CC[C@H]2[C@@H]3CC=C4C[C@@H](O)CC[C@]4(C)[C@H]3CC[C@]12C`, the Potency result is “inactive”.

Consider `Cc1ccsc1C(=CCCN1CCC[C@@H](C(=O)O)C1)c1sccc1C`, for which the Potency entry is “inactive”.

Turning to `CN(CC(=O)N(Cc1ccc(C2CCCCC2)cc1)c1ccc(C(=O)O)c(O)c1)S(=O)(=O)c1c(F)c(F)c(F)c(F)c1F`, the Potency result was “inactive”.

As for `Cc1nc2cnc3ccc(C#Cc4cccnc4)cc3c2n1-c1ccc(C(C)(C)C#N)cc1`, the Potency is 468 nM (active).

Consider `C[C@]12CCC(=O)C=C1[C@@H]1C[C@@H]1[C@H]1[C@@H]3[C@@H]4C[C@@H]4[C@@]4(CCC(=O)O4)[C@@]3(C)CC[C@@H]12`, for which the Potency entry was “inactive”.

Consider `O=c1ccn([C@@H]2O[C@H](CO)[C@H](O)[C@@H]2F)c(=O)[nH]1`, for which the Potency result is “inactive”.

As to `N#Cc1cc(NC(=O)Nc2nnc(-c3ccncc3)s2)ccc1-c1cn[nH]c1`, the Potency entry is “inactive”.

In the case of `NS(=O)(=O)c1ccc(NC2=CC(=O)c3ccccc3C2=O)cc1`, the Potency result is “inactive”.

As to `CC(C)C[C@H](NC(=O)CNC(=O)c1cc(Cl)ccc1Cl)B1OC(=O)CC(CC(=O)O)(C(=O)O)O1` (stereo not given in full), the Potency is 186 nM (active).

As to `O=C(O)CCC1CCC(c2cc(F)ccc2F)(S(=O)(=O)c2ccc(Cl)cc2)CC1` (stereo not given), the Potency result is “inactive”.

On to `CC(C)C(C)C=CC(C)C1CCC2C3=CC=C4CC(O)CCC4(C)C3CCC21C` (stereo not given), for which the Potency result is “inactive”.

Take `O=C(O)c1cn(-c2ccc(F)cc2)c2cc(N3CCNCC3)c(F)cc2c1=O`: the Potency result is “inactive”.

For the molecule `CCc1cc(-c2n[nH]c(C)c2-c2ccc3c(c2)OCCO3)c(O)cc1O`, the Potency was 16600 nM (active).

On to `CC[C@@H]1C(=O)N(C)c2cnc(Nc3ccc(C(=O)NC4CCN(C)CC4)cc3OC)nc2N1C1CCCC1`, for which the Potency is 332 nM (active).

As for `Nc1nc2[nH]cc(CCc3ccc(C(=O)N[C@@H](CCC(=O)O)C(=O)O)cc3)c2c(=O)[nH]1`, the Potency result was “inactive”.

For the molecule `c1coc(CNc2ncnc3nc[nH]c23)c1`, the Potency entry was “inactive”.

As for `Cc1cccc(-c2nn(C(=S)Nc3ccccc3)cc2-c2ccnc3ccccc23)n1`, the Potency entry was “inactive”.

As for `Nc1nc(=O)n([C@H]2C[C@H](O)[C@@H](CO)O2)cc1F`, the Potency is 742 nM (active).

Turning to `O=C1CN2Cc3c(ccc(Cl)c3Cl)N=C2N1`, the Potency result was “inactive”.

With `C=C(C)[C@@H]1CC[C@]2(C)CC[C@]3(C)[C@H](CC[C@@H]4[C@@]5(C)CC[C@H](O)C(C)(C)[C@H]5CC[C@]43C)[C@@H]12`, the Potency entry was “inactive”.

On to `Cc1c(C)c2c(c(C)c1O)CCC(C)(COc1ccc(CC3SC(=O)NC3=O)cc1)O2` (stereo not given), for which the Potency entry was “inactive”.

The values are drawn from PubChem BioAssay (NCATS).
